Results on 33 compounds are retold here after ChEMBL document CHEMBL1961873, “Compounds: GSK PKIS; Assays: Nanosyn kinase panel” (2012).

Molecules are shown by their SMILES.

The target in one assay is Fibroblast growth factor receptor 4 (Homo sapiens) (UniProt P22455). The settings on record: at 0.1 µM.
Fibroblast growth factor receptor 4 (Homo sapiens), sequence (P22455 22-802 limits assumed): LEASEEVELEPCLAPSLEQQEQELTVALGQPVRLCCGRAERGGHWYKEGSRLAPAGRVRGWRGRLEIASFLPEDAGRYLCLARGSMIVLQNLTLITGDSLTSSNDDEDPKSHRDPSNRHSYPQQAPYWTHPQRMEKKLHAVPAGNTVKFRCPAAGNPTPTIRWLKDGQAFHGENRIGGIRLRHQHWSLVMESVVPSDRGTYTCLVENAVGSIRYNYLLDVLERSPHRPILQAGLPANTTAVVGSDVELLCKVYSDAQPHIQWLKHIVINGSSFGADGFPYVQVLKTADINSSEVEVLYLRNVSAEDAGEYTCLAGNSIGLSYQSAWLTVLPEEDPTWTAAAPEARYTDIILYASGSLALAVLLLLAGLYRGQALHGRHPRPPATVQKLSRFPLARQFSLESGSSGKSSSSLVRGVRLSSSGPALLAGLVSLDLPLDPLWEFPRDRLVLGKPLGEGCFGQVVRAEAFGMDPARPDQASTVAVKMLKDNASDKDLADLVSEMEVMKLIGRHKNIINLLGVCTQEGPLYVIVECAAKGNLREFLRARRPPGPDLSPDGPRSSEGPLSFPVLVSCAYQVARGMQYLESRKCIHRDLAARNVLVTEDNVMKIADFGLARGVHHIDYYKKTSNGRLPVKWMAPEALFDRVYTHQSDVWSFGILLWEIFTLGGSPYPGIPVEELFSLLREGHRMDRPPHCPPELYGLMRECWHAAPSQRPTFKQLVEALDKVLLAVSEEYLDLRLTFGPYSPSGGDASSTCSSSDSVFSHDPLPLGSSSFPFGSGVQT
Consider `CS(=O)(=O)CCN(CC#N)Cc1ccc(-c2ccc3ncnc(Nc4ccc(OCc5cccc(F)c5)c(Cl)c4)c3c2)o1`, for which the inhibition (commonly the relative decrease from the control value, in per cent) was 0.11%.
Same read-out and setting: with `CC(=O)Nc1cccc(C#Cc2cncnc2Nc2ccc(OCc3cccc(F)c3)c(Cl)c2)n1` the figure was 0.06%; with `COc1ccccc1Nc1ncc(-c2ccccc2)o1`, -2.79%.
The same measure, in the same setting: then `NS(=O)(=O)c1cccc(-c2ccc3c(NC(=O)C4CC4)n[nH]c3c2)c1`, with 0.21%; and `Cc1nnc(-c2ccc(C)c(-c3ccc(C(=O)Nc4cccc(C#N)c4)cc3)c2)o1`, with 2.08%.
On the same count and under the same terms, then `COc1ccc(-c2nn3ncccc3c2-c2ccnc(Nc3ccc(Cl)c(C(F)(F)F)c3)n2)cc1`, with 0.28%; and `O=C1NC(=O)C(c2ccc(Cl)cc2)=C1Nc1ccc(Cl)c(C(=O)O)c1`, with -0.4%.
For the compound `COC(=O)Nc1nc2cc(Oc3cccc(NC(=O)Nc4cc(C(F)(F)F)ccc4F)c3)ccc2[nH]1`, the inhibition was -1.4%.
With `O=C1NC(=O)C(c2cccc(Cl)c2)=C1Nc1ccc(O)c(Cl)c1`, the inhibition was -2.1%.
Still for that read-out and setting: then `CCCN1CCC=C(c2ccc(Nc3nc(Nc4ccccc4C(N)=O)c4cc[nH]c4n3)c(C)c2)C1`, with 3.01%; and `Nc1nc(-c2ccc3c(c2)C(=Cc2cc(Br)c(O)c(Br)c2)C(=O)N3)cs1`, with -4.66%; and `O=C1NC(=O)C(c2ccccc2Cl)=C1Nc1cccc(O)c1`, with 1.92%.
Same read-out and setting: then `CCc1cccc(NC(=O)Nc2ccc(Oc3ccc4nc(NC(=O)OC)[nH]c4c3)cc2)c1`, with 4.21%; and `CC1=C(C(=O)Nc2ccc3[nH]ncc3c2)C(c2ccc3ccccc3c2)CC(=O)N1` (stereo unspecified), with 0.62%.
Regarding `CS(=O)(=O)Nc1ccc(N/C=C2\C(=O)Nc3ccccc32)cc1`, the inhibition came out at 2.33%.
As for `COc1cc2c(cc1Nc1nc(N3CCc4ccccc43)c3cc[nH]c3n1)N(C(=O)CN(C)C)CC2`, the inhibition is -1.03%.
On the same count and under the same terms, then `CCN1CCC(CC(=O)Nc2n[nH]c3nc(-c4cccs4)c(Br)cc23)CC1`, with 0.71%.
The same measure, in the same setting: then `NCc1ccc(-c2nc(-c3ccc(Cl)c(O)c3)c(-c3ccncc3)[nH]2)cc1`, with -5.87%; and `COC(=O)Nc1nc2cc(Oc3ccc(NC(=O)Nc4cccc(C(=O)O)c4)cc3)ccc2[nH]1`, with -6.8%.
Still for that read-out and setting: then `O=C(Nc1n[nH]c2nc(-c3ccco3)c(Br)cc12)C1CC1`, with -0.77%.
As for `CCn1c(-c2nonc2N)nc2cnc(Oc3cccc(NC(=O)c4ccc(OCCN5CCOCC5)cc4)c3)cc21`, the inhibition was -4.45%.
Still for that read-out and setting: then `COc1cccc(-n2ncc3c(N/N=C/c4cccc(F)c4)ncnc32)c1`, with -3.35%; and `Nc1ncnc2occ(-c3ccc(NC(=O)Nc4cccc(C(F)(F)F)c4)cc3)c12`, with -1%; and `CCn1c(-c2nonc2N)nc2cncc(C(=O)N3CC[C@H](N)C3)c21`, with -6.25%.
Same read-out and setting: with `COc1cc2ncn(-c3cc(O[C@@H](C)c4ccccc4Cl)c(C(N)=O)s3)c2cc1OC` the figure was 0.49%.
On the same count and under the same terms, then `CCCN1CCC(Oc2cc(Nc3nc(Nc4cccc(F)c4C(N)=O)c4cc[nH]c4n3)c(OC)cc2Cl)CC1`, with 0.71%; and `[O-][S+]1CCN(Cc2ccc(-c3ccc4ncnc(Nc5ccc(OCc6ccccc6)c(F)c5)c4c3)o2)CC1`, with 0.38%; and `Cc1ccc(C(=O)NC2CCCCC2)cc1-c1ccc(C(=O)NCC2CC2)cc1`, with -0.52%.
In the case of `CNC(=O)c1cncc(/C=C/c2c(Cl)cccc2Cl)c1`, the inhibition was 1.14%.
On the same count and under the same terms, with `CN(C)c1cc2c(Nc3ccc4nc(Cc5ccccc5)[nH]c4c3)ncnc2cn1` the figure was 2.81%; with `CCn1c(-c2nonc2N)nc2ccncc21`, -8.14%.
The same measure, in the same setting: then `Fc1cccc(COc2ccc(Nc3ncnc4sc(-c5cccs5)cc34)cc2Cl)c1`, with 0.35%; and `Cc1ccc(NC(=O)c2ccnc(N3CCCC3)c2)cc1-c1ccc(C(=O)NCC2CC2)cc1`, with -8.29%.

Another assay has the same target. The settings on record: at 1 µM.
As to `CS(=O)(=O)CCN(CC#N)Cc1ccc(-c2ccc3ncnc(Nc4ccc(OCc5cccc(F)c5)c(Cl)c4)c3c2)o1`, the inhibition is -4.08%.
The same measure, in the same setting: with `CC(=O)Nc1cccc(C#Cc2cncnc2Nc2ccc(OCc3cccc(F)c3)c(Cl)c2)n1` the figure was 0.7%.
Still for that read-out and setting: with `COc1ccccc1Nc1ncc(-c2ccccc2)o1` the figure was 0.7%; with `NS(=O)(=O)c1cccc(-c2ccc3c(NC(=O)C4CC4)n[nH]c3c2)c1`, -0.5%; with `Cc1nnc(-c2ccc(C)c(-c3ccc(C(=O)Nc4cccc(C#N)c4)cc3)c2)o1`, 0.88%.
Same read-out and setting: then `COc1ccc(-c2nn3ncccc3c2-c2ccnc(Nc3ccc(Cl)c(C(F)(F)F)c3)n2)cc1`, with 0.98%.
Take `O=C1NC(=O)C(c2ccc(Cl)cc2)=C1Nc1ccc(Cl)c(C(=O)O)c1`: the inhibition was 1.95%.
Still for that read-out and setting: with `COC(=O)Nc1nc2cc(Oc3cccc(NC(=O)Nc4cc(C(F)(F)F)ccc4F)c3)ccc2[nH]1` the figure was 0.74%.
Still for that read-out and setting: with `O=C1NC(=O)C(c2cccc(Cl)c2)=C1Nc1ccc(O)c(Cl)c1` the figure was 2.43%; with `CCCN1CCC=C(c2ccc(Nc3nc(Nc4ccccc4C(N)=O)c4cc[nH]c4n3)c(C)c2)C1`, 1.82%.
Same read-out and setting: then `Nc1nc(-c2ccc3c(c2)C(=Cc2cc(Br)c(O)c(Br)c2)C(=O)N3)cs1`, with 3.96%.
Take `O=C1NC(=O)C(c2ccccc2Cl)=C1Nc1cccc(O)c1`: the inhibition turned out to be 0.13%.
Same read-out and setting: then `CCc1cccc(NC(=O)Nc2ccc(Oc3ccc4nc(NC(=O)OC)[nH]c4c3)cc2)c1`, with -0.63%; and `CC1=C(C(=O)Nc2ccc3[nH]ncc3c2)C(c2ccc3ccccc3c2)CC(=O)N1` (stereo unspecified), with 10.6%.
The same measure, in the same setting: then `CS(=O)(=O)Nc1ccc(N/C=C2\C(=O)Nc3ccccc32)cc1`, with 5.07%; and `COc1cc2c(cc1Nc1nc(N3CCc4ccccc43)c3cc[nH]c3n1)N(C(=O)CN(C)C)CC2`, with 0.78%; and `CCN1CCC(CC(=O)Nc2n[nH]c3nc(-c4cccs4)c(Br)cc23)CC1`, with 1.97%.
The same measure, in the same setting: then `NCc1ccc(-c2nc(-c3ccc(Cl)c(O)c3)c(-c3ccncc3)[nH]2)cc1`, with 2.75%; and `COC(=O)Nc1nc2cc(Oc3ccc(NC(=O)Nc4cccc(C(=O)O)c4)cc3)ccc2[nH]1`, with -1.22%; and `O=C(Nc1n[nH]c2nc(-c3ccco3)c(Br)cc12)C1CC1`, with 2.76%.
As to `CCn1c(-c2nonc2N)nc2cnc(Oc3cccc(NC(=O)c4ccc(OCCN5CCOCC5)cc4)c3)cc21`, the inhibition came out at 2.48%.
The same measure, in the same setting: with `COc1cccc(-n2ncc3c(N/N=C/c4cccc(F)c4)ncnc32)c1` the figure was -5.17%.
Still for that read-out and setting: then `Nc1ncnc2occ(-c3ccc(NC(=O)Nc4cccc(C(F)(F)F)c4)cc3)c12`, with 13.3%; and `CCn1c(-c2nonc2N)nc2cncc(C(=O)N3CC[C@H](N)C3)c21`, with 0.42%.
With `COc1cc2ncn(-c3cc(O[C@@H](C)c4ccccc4Cl)c(C(N)=O)s3)c2cc1OC`, the inhibition came to 2.7%.
`CCCN1CCC(Oc2cc(Nc3nc(Nc4cccc(F)c4C(N)=O)c4cc[nH]c4n3)c(OC)cc2Cl)CC1`: the inhibition is 1.48%.
The same measure, in the same setting: with `[O-][S+]1CCN(Cc2ccc(-c3ccc4ncnc(Nc5ccc(OCc6ccccc6)c(F)c5)c4c3)o2)CC1` the figure was 0.02%; with `Cc1ccc(C(=O)NC2CCCCC2)cc1-c1ccc(C(=O)NCC2CC2)cc1`, 2.89%; with `CNC(=O)c1cncc(/C=C/c2c(Cl)cccc2Cl)c1`, 1.17%.
Still for that read-out and setting: then `CN(C)c1cc2c(Nc3ccc4nc(Cc5ccccc5)[nH]c4c3)ncnc2cn1`, with 13.5%; and `CCn1c(-c2nonc2N)nc2ccncc21`, with -0.3%; and `Fc1cccc(COc2ccc(Nc3ncnc4sc(-c5cccs5)cc34)cc2Cl)c1`, with 3.41%.
Still for that read-out and setting: then `Cc1ccc(NC(=O)c2ccnc(N3CCCC3)c2)cc1-c1ccc(C(=O)NCC2CC2)cc1`, with -0.86%.
